Assay outcomes from PubChem BioAssay.
Only some compounds are listed: those with a hit (about 10% of all), similar ones and a draw of the others.
KinaseGlo FLuc = counter-screen: inhibitors of Kinase-Glo firefly luciferase. Potency, µM (top dose mostly 38.3 µM), without a hit: top-dose activity change, negative = inhibition, usual class: inhibitors. hit rate 0.28% among 200,000. Kinase-Glo luciferase, ATP luminescence, 8 min. AID 1379; active means well fitted inhibition curve with a large enough effect; inconclusive means small, poorly fitted or top-dose-only effect; further: potency means the concentration at half of the fitted maximal effect; nearly all actives have a fitted effect of over 60% in size
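Kinase-Glo luciferase light output from ATP and luciferin was measured with 10 uM ATP, within the enzyme's linear range. Buffer: 50 mM imidazole pH 7.2, 50 mM KCl, 7 mM MgCl2, 0.01% Tween 20, 0.05% BSA; luminescence read after 8 min at ambient temperature.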
HPGD block = inhibitors of human 15-hydroxyprostaglandin dehydrogenase (HPGD) | P15428 | purified HPGD, NADH fluorescence kinetic, PGE2 substrate | Potency, µM, without a hit: at the highest dose activity change, negative = inhibition, hits mostly inhibitors | hit rate 4.3% among 150,000; further: potency means the concentration at half of the fitted maximal effect
Target sequence (P15428 whole entry, looked up): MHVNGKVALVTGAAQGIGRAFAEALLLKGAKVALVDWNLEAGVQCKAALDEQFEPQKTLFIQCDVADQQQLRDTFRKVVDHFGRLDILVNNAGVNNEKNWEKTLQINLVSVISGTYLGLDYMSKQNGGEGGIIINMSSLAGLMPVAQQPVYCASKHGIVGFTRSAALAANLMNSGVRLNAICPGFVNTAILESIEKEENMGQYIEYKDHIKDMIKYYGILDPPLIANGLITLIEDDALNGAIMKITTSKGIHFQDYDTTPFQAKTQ
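20 nM HPGD preincubated 15 min at room temperature with compound in 50 mM Tris-HCl pH 8, 0.01% Tween 20. Started with 1 mM NAD+ and 30 uM prostaglandin E2; NADH fluorescence (360/450 nm) read 5 times over 30-s intervals, last minus first.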
PNC assembly inh = inhibitors of perinucleolar compartment assembly; hit rate 3.1% among 140,000; activity change (PNC), negative = inhibition, % at 10 µM; PC3M PTB-GFP, PNC prevalence imaging, 16 h; stronger effect = lower value;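 active means readout at or below -70, meaning at least 70% loss of cells showing the perinucleolar compartment, a nuclear body marking cancer cells; inconclusive means readout between -30 and a set limit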;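 further: plate controls were DMSO wells for no effect and camptothecin positive control wells for full effect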
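PC3M cells stably expressing PTB-GFP, 750–1000 cells/well, treated 16 h at 37 °C with compound (23 nl of library stock), in duplicate. After paraformaldehyde fixation and Hoechst stain, imaged at 20x; PNC prevalence scored by image analysis.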
IMPase cell inh = IMPase inhibition in cells; P97697; CHO-M1 cells, IP1 accumulation, HTRF TR-FRET ratio; inhibition (IP1 accumulation), % at 46.1 µM; 120,000 tested, under 10 active; active means well fitted curve in the direction sought with a large enough effect in the signal ratio, not every such curve was filed as active; inconclusive means small, poorly fitted or top-dose-only effect, or a change in a side signal; inactive means no such curve, though single readings can be large or run the other way; the % refers to the signal ratio;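 further: cells stimulated with carbachol in lithium chloride buffer; plate controls were DMSO basal wells for no effect and reference inhibitor wells for full effect; higher means more IMPase inhibition seen as more IP1 and lower FRET ratio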
Target sequence (P97697 whole entry, looked up): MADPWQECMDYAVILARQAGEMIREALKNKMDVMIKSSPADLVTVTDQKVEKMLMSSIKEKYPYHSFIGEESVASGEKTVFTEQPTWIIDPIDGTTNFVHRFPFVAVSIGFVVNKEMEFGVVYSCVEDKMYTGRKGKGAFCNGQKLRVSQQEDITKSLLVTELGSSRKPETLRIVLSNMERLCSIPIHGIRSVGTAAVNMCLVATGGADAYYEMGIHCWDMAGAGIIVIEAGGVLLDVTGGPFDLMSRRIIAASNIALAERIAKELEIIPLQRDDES
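CHO-M1 cells (CHO stably expressing M1 receptor), compound up to 46 uM final, stimulated with carbachol (50 uM as added) in buffer with 50mM LiCl, pH 7.4, 30 min at 37C. Cytosolic IP1 read by TR-FRET; AC50 from Hill fits.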
Lamin A splicing = modulators of lamin A splicing; HeLa LMNA splicing GFP/RFP minigene ratio, 48 h; Potency, µM (top dose mostly 46.1 µM), without a hit: at the highest dose ratio change, negative = inhibition, actives largely listed as inhibitors; hit rate 0.01% among 200,000; AID 1487; active means well fitted inhibition curve with a large enough effect in the signal ratio, with a control signal flat, not every such curve was filed as active; inconclusive means small, poorly fitted or top-dose-only effect, or effect the other way, or a change in a side signal; the % refers to the signal ratio; further: potency means the concentration at half of the fitted maximal effect
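Read-out is the ratio of GFP to DsRed2 object intensity, acquired by 488 nm laser-scanning cytometry on HeLa lamin A-EGFP minigene reporter cells. Compound incubation 48 hrs at 37 °C in Opti-MEM with 2% FBS; DMSO 0.5% final.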
ALDH1A1 inh = inhibitors of human aldehyde dehydrogenase 1A1 | Purified ALDH1A1, NADH fluorescence, propionaldehyde substrate | AID 1030 | hit rate 7.3% among 220,000 | P00352 | Potency, µM (doses to about 75.3 µM), for the others: top-dose activity, negative = inhibition, actives largely listed as inhibitors;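 further: potency means the concentration at half of the fitted maximal effect; plate controls were no enzyme wells and a reference inhibitor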
* hit, by the source's call; u = inconclusive; x = not tested or not shown; [ ] = remark or other dose. Unless noted, the call rests on the fitted dose curve; in most records, active means well fitted inhibition curve with a large enough effect (not every such curve was filed as active); inconclusive means small, poorly fitted or top-dose-only effect, or another doubt; inactive means no such curve, though single readings can be large or run the other way. Unless noted, on the % scale 0 is the no-effect control and ±100 the full control effect.

SMILES | KinaseGlo FLuc | HPGD block | PNC assembly inh | IMPase cell inh | Lamin A splicing | ALDH1A1 inh
CCCc1cc(=O)oc2cc(C)c(CN3CCCC3)c(O)c12 | -3.7% | -13.3% | -14.4 | -5.2 | 0.1% | 35.5µM*
O=c1c(-c2ccc(F)cc2)[n+]([O-])c2ccccc2n1OCc1ccccn1 | -0.1% | x | x | x | x | 1.5%
Cc1ccc(NC(=O)c2c(C)oc3nc(C)nc(N4CCCC4)c23)c(C)c1 | x | x | x | x | -13.3%[46 µM] | x
CN1CCN(C(=S)c2ccc(-c3cccc(Cl)c3Cl)o2)CC1 | 0.1% | 22.4µM* | 30.6 | x | u | u
C=CCOC[C@@H]1CN2[C@H](c3ccc(Br)cc3)[C@@H](C)CC[C@H]2C(=O)O1 | -4.4% | 3.0% | x | x | x | -2.1%
Cc1nc2ccccc2n1CCc1nc2c3ccccc3nc(SCc3ccc(F)cc3)n2n1 | x | x | x | x | 14.5%[46 µM] | x
Cc1ccccc1-c1nn(-c2ccc(F)cc2F)cc1CNCCN(C)C | -1.0% | x | x | x | u | -10.9%
Nc1ncnc2c1nc(-c1ccccc1)n2[C@H]1O[C@@H](CO)[C@@H](O)[C@H]1O | -2.7%[7.66 µM] | -17.2% | x | x | x | -10.3%[13.5 µM]
c1ccc(-c2cnn3nnnc3n2)cc1 | 0.9% | -13.5% | -10.7 | 0.4 | -1.4% | 10.7%
CCOc1ccccc1N(CC(=O)Nc1ccc2c(c1)OCCO2)S(C)(=O)=O | 0.3% | -9.4% | -124.8* | -7.7 | u | 5.7%
CCNC(=O)Cn1c(-c2cccs2)cc2ccccc21 | x | x | x | x | -6.5%[46 µM] | x
O=S(=O)(N/N=C/c1c(F)cccc1Cl)c1ccccc1 | 2.7% | -8.0% | -28.4 | 26.0 | -1.6% | 6.31µM*
Cc1c(C(=O)N/N=C/c2ccc(Cl)cc2)[nH]c2ccc(Cl)cc12 | -2.0% | -10.3% | -112.3* | 0.9 | u | 1.1%
CCN(CC)C(=O)c1ccc(COc2ccccc2Cl)cc1 | 5.7% | 0.355µM* | u | -2.5 | -8.0% | u
O=C(CCc1ccccc1)NNC(=S)NC(=O)c1ccccc1 | -2.7% | -26.0% | 79.3 | 2.6 | -18.2% | 17.8µM*
CCCn1c(-c2ccc(F)cc2)nc2c(N3CCN(C)CC3)nc(C)nc21 | -5.9% | -24.8% | x | x | x | u
O=C(c1csnn1)N1CCC2(CCCN(c3ncccn3)C2)CC1 | -0.4% | -12.4% | x | x | x | u
Cc1ccccc1C(=O)NNC(=S)Nc1cccc(C(F)(F)F)c1 | -1.5% | -23.8% | -111.9* | x | u | 17.8µM*
COc1cccc2c1C(=O)c1c(O)c3c(c(O)c1C2=O)C[C@@](O)(C(=O)CO)C[C@@H]3O[C@@H]1C[C@H](N)[C@H](O)[C@H](C)O1 | -15.4% | -8.1% | x | x | x | 20µM*
O=C(CNC(=S)NC(=O)c1ccc(Br)o1)c1ccccc1 | -2.5% | 2.1% | -18.2 | x | u | 0.9%
Cn1c(SC/C=C/c2ccccc2)nnc1-c1ccco1 | -0.3% | -26.1% | -100.0* | -6.1 | -5.4% | u
CCOC(=O)C1CCCN(CC(=O)Nc2cccc(C(C)=O)c2)C1 (centres undefined) | 0.9% | x | x | x | u | 10µM*
CCOC(=O)N1CCC(NC(=O)CCC(=O)N2CCOc3ccc(C)cc32)CC1 | x | x | u | 3.4 | 3.7% | u
COc1ccc(Nc2ncnc3c2cnn3C)c(OC)c1 | x | x | x | x | -9.7%[46 µM] | x
COC(=O)C/C=C\[C@@H](C)[C@@H](/C=N\O[C@@H](C)c1cn([C@H]2COC[C@H]2O)nn1)NS(=O)(=O)c1ccc(C)cc1 | x | x | x | x | x | -1.0%[13.5 µM]
SMILES | KinaseGlo FLuc | HPGD block | PNC assembly inh | IMPase cell inh | Lamin A splicing | ALDH1A1 inh
CCOC(=O)c1ccc(NC(=O)c2cc3cc(C)ccc3n2C)cc1 | x | x | x | x | 5.5%[46 µM] | x
Cc1noc(C)c1CSc1ncnc2sc3c(c12)CCCCC3 | -1.2% | u | u | x | 2.8% | 28.2µM*
CCOc1ccc(-n2c(=S)sc3c(=O)[nH]c(SCC(=O)C(C)(C)C)nc32)cc1 | -1.3% | x | x | x | x | 7.08µM*
Cc1ccc(S(=O)(=O)NCCc2cn3ccsc3n2)c(C)c1 | x | x | x | x | 5.0%[46 µM] | x
O=C(Nc1ccc(F)c(F)c1)c1ccc(=O)n(Cc2ccc(F)cc2)c1 | x | x | x | x | -0.1%[46 µM] | x
O=C(O)C(Cc1ccccc1)N1C(=O)/C(=C/c2cccc3ccccc23)SC1=S (centres undefined) | 0.6% | 14.1µM* | 45.2 | 4.7 | -9.1% | u
CCNc1ncc2nc(-c3ccc(OC)cc3)c(=O)n(CCC#N)c2n1 | x | x | x | x | 3.6% | u
Cc1cccc(-c2nc(SCC(=O)N(C)c3ccccc3)c3c(=O)n(C)c(=O)n(C)c3n2)c1 | x | x | x | x | 2.7%[46 µM] | x
